Assay results taken from PubChem BioAssay (Tox21).
Results filed as inconclusive are left out. Values without a mark were called inactive. Calls of active or inactive are those of the source. Calls follow the shape of the dose curve; as a rule, active = well fitted cell-killing curve with a large enough effect in the repeat runs; inconclusive = weak or mixed curves, or effect the other way; inactive = flat fitted curve, though single readings scatter.

assay: qHTS assay to identify small molecule that activate the aryl hydrocarbon receptor (AhR) signaling pathway - cell viability counter screen (AID 743086); conditions: HepG2-AhR-luc viability, CellTiter-Fluor, 24 h; series mostly up to 70.3 µM; viability change, negative = cytotoxic: at the top concentration;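 also: HepG2 liver cells carrying the AhR DRE luciferase reporter; nearly all actives have a fitted effect of over 45% in size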
Description: U.S. Tox21 Program National Center for Advancing Translational Sciences [NCATS] NIH Chemical Genomics Center [NCGC] U.S. Environmental Protection Agency [EPA] National Institutes of Environmental Health Sciences [NIEHS] National Toxicology Program [NTP] U.S. Food and Drug Administration [FDA] Tox21 Assay overview: The Aryl hydrocarbon Receptor (AhR), a member of the family of basic helix-loop-helix transcription factors, is crucial to adaptive responses to environmental changes. AhR mediates cellular responses to environmental pollutants such as aromatic hydrocarbons through induction of phase I and II enzymes but also interacts with other nuclear receptor signaling pathways A cell based HepG2-AhR-luc assay (HG2L7.5c1 cell line, developed by Dr. Michael S. Denison, University of California at Davis) was used to assess the activation of AhR. HepG2 (human hepatocellular carcinoma) cells were stably transfected with an Ah receptor-responsive firefly luciferase reporter gene plasmid containing 20 dioxin responsive elements and luciferase reporter gene. Increased luciferase activity can be used to identify the compounds that induce AhR activation. The cytotoxicity of the compounds screened against the HepG2-AhR-luc cell line was tested in parallel by measuring the cell viability using CellTiter-Fluor assay in the same wells.
Tox21 Assay Protocol Summary: 4000 cells in 5 uL/well were dispensed into white wall/solid bottom 1536-well plates using a Multidrop Combi (Thermo Fisher Scientific Inc., Waltham, MA) dispenser. After the assay plates were incubated at 37C for 5 h, 23 nL of compound or DMSO vehicle was transferred to the assay plates by a pintool station (Kalypsys, San Diego, CA). The plates were incubated at 37C for 24 hr. For cell viability measurement, 1 ul/well of CellTiter-Fluor reagent (Promega, Madison, WI) was added into the assay plates using a Flying Reagent Dispenser (FRD) (Aurora Discovery, CA),and then the assay plates were incubated at 37C for 30 min. The fluorescence intensity in the plates was measured using a ViewLux plate reader (PerkinElmer, Shelton, CT), followed by the addition of 4 uL of ONE-Glo Luciferase Assay reagent (Promega) using an FRD (Aurora Discovery). After the assay plates were incubated at room temperature for 30 min, luminescence intensity was measured using a ViewLux plate reader (Perkin Elmer).
% is scaled to controls: 0 for no effect and ±100 for the full control effect.

| Structure (SMILES) | viability change, negative = cytotoxic | outcome |
| --- | --- | --- |
| C[C@H]1COc2c(C3(N)CC3)c(F)cc3c(=O)c(C(=O)O)cn1c23 | 6.3% |  |
| C[C@]12C=CC(=O)C=C1[C@@H](F)C[C@@H]1[C@@H]2[C@@H](O)C[C@@]2(C)[C@H]1CC[C@]2(O)C(=O)CO |  | inactive |
| CCCCCC(CC)OC(=O)CCCOc1ccc(Cl)cc1Cl (stereo not given) | -4.05% |  |
| Cc1cc(N)no1 | -0.305% [at 95 µM] |  |
| NNC(=O)OCc1ccccc1 | 8.1% |  |
| CCCCCCCC(=O)N(C)C | 14.9% |  |
| CCCC[O][Al]([O]CCCC)[O]CCCC | 5.35% |  |
| CCC(C)SSC(C)CC (stereo not given) | 3.4% |  |
| CC1(C)S[C@@H]2[C@H](NC(=O)Cc3ccccc3)C(=O)N2[C@H]1C(=O)O (tested in a mixture with another compound) | 13.8% |  |
| CCO/C=C1\N=C(c2ccccc2)OC1=O | 2.38% |  |
| CN1C(CCl)Nc2cc(Cl)c(S(N)(=O)=O)cc2S1(=O)=O (stereo not given) | -0.0984% |  |
| C[C@@H]1NC(=O)[C@@H](N)CNC(=O)[C@H](C2CCNC(N)=N2)NC(=O)/C(=C/NC(N)=O)NC(=O)[C@H](CNC(=O)C[C@@H](N)CCCN)NC1=O (stereo not given in full) |  | inactive |
| CCCCCC(=O)CC | 12.6% [at 95 µM] |  |
| CN(C)CCc1c[nH]c2ccc(CS(=O)(=O)N3CCCC3)cc12 | 13.1% |  |
| Cc1ccc(O)c([N+](=O)[O-])c1 | 6.95% [at 95 µM] |  |
| CC12CCCC=C1C(=O)OC2=O (stereo not given) | 5.44% |  |
| N#CC1(N)CCCCC1 | 1.74% [at 95 µM] |  |
| Cc1cc(O)c(Cl)cc1C | -1.72% |  |
| CC(C)C[P+](C)(CC(C)C)CC(C)C | 4.5% [at 95 µM] |  |
| O=Cc1ccccc1S(=O)(=O)O | -2.47% |  |

| Structure (SMILES) | viability change, negative = cytotoxic | outcome |
| --- | --- | --- |
| Cc1ccc(S(=O)(=O)NC(=O)NN2CC3CCCC3C2)cc1 (stereo not given) | -0.632% [at 32.5 µM] |  |
| C[C@@H](CN1CC(=O)NC(=O)C1)N1CC(=O)NC(=O)C1 | -6.26% |  |
| COc1cnc(NS(=O)(=O)c2ccc(N)cc2)nc1 | 13.5% [at 32.5 µM] |  |
| O=C1CC2(CCCC2)CC(=O)N1CCNCC1COc2ccccc2O1 (stereo not given) | 10.8% |  |
| Nc1nc(Cl)cc(Cl)n1 | -4.03% |  |
| NC(=O)CC[C@@H](N)C(=O)O | 8% |  |
| O=S(=O)(O)c1ccc(Cl)cc1 | 18.7% |  |
| Cc1cccc(N)n1 | 12.4% [at 95 µM] |  |
| COc1cc2nc(N3CCN(C(=O)C4CCCO4)CC3)nc(N)c2cc1OC (stereo not given) | -2.52% |  |
| CCCCCCCCCCCCCCCC(=O)OC | 7.71% [at 32.5 µM] |  |
| CCCCCCCCCCCC(C)=O | 5.79% |  |
| COCCCOc1cc(C[C@@H](C[C@H](N)[C@@H](O)C[C@H](C(=O)NCC(C)(C)C(N)=O)C(C)C)C(C)C)ccc1OC | -17.9% |  |
| CCCCCCCCCCCCCCCCN(C)C | -0.517% [at 8.47 µM] |  |
| CC(C)(C)C(=O)NCCCC(=O)O | 18.1% |  |
| C=CC(C)(CCC=C(C)C)OC(=O)C(C)C (stereo not given) | 8.7% |  |
| CC(O)CCCCn1c(=O)c2c(ncn2C)n(C)c1=O (stereo not given) | -3.48% |  |
| Cc1nnc(C(=O)NC(C)(C)c2nc(C(=O)NCc3ccc(F)cc3)c(O)c(=O)n2C)o1 | -0.409% |  |
| CCCCCCCCCCCCCCBr | -1.73% [at 95 µM] |  |
| C/C=C/C(=O)CCCC | 8.58% |  |
| O=C(OOC(=O)c1ccccc1)c1ccccc1 | 13% |  |
